Measurements taken from PubChem BioAssay.
Unmarked numbers belong to inactive results. For some of these results: Entries with a potency or affinity are not part of this list. Activity calls are given as the source filed them. Unless noted, the rule behind the calls is not given here.

What was measured:
[1] = antimalarial activity against Dd2 strain (AID 2302;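 active = growth inhibition above 50% at the single 2 µM test dose, taken to imply half-maximal potency below 2 µM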;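 note: 0% = DMSO untreated growth and 100% = chloroquine plus artemisinin killed control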); settings: P. falciparum Dd2 in RBCs, LDH growth readout, 72 h; at 2 µM; hits give high values
[2] = human hepatoma cell viability loss – ATP luminescence, cytotoxicity control for P. falciparum antimalarial project, primary screen (AID 2303;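 active = inhibition above 50%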;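 note: 0% = DMSO wells and 100% = digitonin-killed cells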); settings: HepG2 viability, 24-48 h, at 10 µM, hits give high values
[3] = target: L-lactate dehydrogenase (Plasmodium falciparum (isolate CDC / Honduras)) (UniProt Q27743); assay: PfLDH activity inhibition – cell lysate, 3D7 strain, counter-screen for P. falciparum growth inhibition project (AID 2304);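 note: 0% = vehicle and 100% = reference inhibitor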; settings: P. falciparum 3D7 crude extract, LDH APAD/NBT absorbance; at 2 µM; hits give high values
L-lactate dehydrogenase (Plasmodium falciparum (isolate CDC / Honduras)), sequence (Q27743 whole entry, looked up): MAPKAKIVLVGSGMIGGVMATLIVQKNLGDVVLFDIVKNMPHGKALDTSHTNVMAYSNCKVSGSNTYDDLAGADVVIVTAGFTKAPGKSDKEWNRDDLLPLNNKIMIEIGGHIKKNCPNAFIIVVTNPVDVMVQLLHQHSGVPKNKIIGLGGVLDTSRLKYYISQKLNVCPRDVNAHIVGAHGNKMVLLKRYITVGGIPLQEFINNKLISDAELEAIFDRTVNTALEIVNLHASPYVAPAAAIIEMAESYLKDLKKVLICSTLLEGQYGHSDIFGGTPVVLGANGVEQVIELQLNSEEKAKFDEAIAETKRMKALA

[4] = inhibition of 3D7 malaria parasite growth – strain 3D7 (AID 2306);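 note: 0% = DMSO wells and 100% = chloroquine plus artemisinin control wells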; settings: P. falciparum 3D7 erythrocytic growth, LDH absorbance, 72 h; at 2 µM; hits give high values
[5] = target: Calcium-dependent protein kinase 1 (Plasmodium falciparum (isolate 3D7)) (UniProt P62344); assay: PfCDPK1 kinase inhibitors, biochemical, TCAMS library (AID 1159585; cut-off not given, nearly all actives have IC50 up to about 0.98 µM;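 note: inhibitors leave more ATP so luminescence rises with inhibition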); settings: recombinant PfCDPK1, Kinase-Glo ATP depletion luminescence
Calcium-dependent protein kinase 1 (Plasmodium falciparum (isolate 3D7)), sequence (P62344 whole entry, looked up): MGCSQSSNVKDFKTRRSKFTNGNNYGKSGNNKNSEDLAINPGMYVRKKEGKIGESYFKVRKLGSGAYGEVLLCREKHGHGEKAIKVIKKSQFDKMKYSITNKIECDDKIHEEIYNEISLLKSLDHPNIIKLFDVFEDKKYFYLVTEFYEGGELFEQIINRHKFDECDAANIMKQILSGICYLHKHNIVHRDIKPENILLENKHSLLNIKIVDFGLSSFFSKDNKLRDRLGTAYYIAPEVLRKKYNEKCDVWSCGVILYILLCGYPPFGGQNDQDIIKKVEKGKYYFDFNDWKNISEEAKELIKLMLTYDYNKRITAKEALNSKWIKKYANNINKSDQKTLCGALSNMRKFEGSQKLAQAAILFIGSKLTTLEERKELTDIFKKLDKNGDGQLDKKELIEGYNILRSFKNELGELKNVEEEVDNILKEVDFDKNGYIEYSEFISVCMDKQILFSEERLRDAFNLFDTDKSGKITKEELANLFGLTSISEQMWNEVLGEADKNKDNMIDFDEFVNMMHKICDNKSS

[6] = target: Plasmodium falciparum protein kinase 6 (PK6, PF3D7_1337100) (UniProt Q8IDW1); assay: PfPK6 kinase inhibitors, biochemical, TCAMS library (AID 1159586); settings: recombinant PfPK6, Kinase-Glo ATP depletion luminescence
Plasmodium falciparum protein kinase 6 (PK6, PF3D7_1337100), sequence (Q8IDW1 1-305): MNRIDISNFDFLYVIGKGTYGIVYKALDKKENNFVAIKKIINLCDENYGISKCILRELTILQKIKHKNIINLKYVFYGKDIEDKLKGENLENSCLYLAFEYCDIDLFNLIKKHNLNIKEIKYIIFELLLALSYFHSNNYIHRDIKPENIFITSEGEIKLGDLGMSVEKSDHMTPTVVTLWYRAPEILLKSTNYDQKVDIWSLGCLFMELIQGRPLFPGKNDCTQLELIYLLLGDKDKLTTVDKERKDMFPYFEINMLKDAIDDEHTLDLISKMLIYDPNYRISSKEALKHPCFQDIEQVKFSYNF

[7] = target: Protein kinase 7 (PK7), Plasmodium falciparum 3D7 (PF3D7_0213400) (UniProt Q7YTF7); assay: inhibition of Plasmodium PK7 catalytic activity – biochemical, TCAMS antimalarial set, Kinase-Glo luminescence (AID 1159587); settings: recombinant PfPK7, Kinase-Glo ATP depletion luminescence
Protein kinase 7 (PK7), Plasmodium falciparum 3D7 (PF3D7_0213400), sequence (Q7YTF7 1-343): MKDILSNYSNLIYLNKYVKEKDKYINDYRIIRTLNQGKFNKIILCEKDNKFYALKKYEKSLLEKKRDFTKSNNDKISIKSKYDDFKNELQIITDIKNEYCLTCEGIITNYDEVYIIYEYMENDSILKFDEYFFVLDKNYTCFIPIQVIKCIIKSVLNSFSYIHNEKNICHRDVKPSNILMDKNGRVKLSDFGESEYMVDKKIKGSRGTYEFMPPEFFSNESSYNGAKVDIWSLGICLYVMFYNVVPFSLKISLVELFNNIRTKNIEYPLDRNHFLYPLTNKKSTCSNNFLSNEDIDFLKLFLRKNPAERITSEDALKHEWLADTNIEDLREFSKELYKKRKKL

[8] = target: Calcium-dependent protein kinase 4 (Plasmodium falciparum (isolate 3D7)) (UniProt Q8IBS5); assay: PfCDPK4 kinase inhibitors, biochemical, TCAMS library (AID 1159588; cut-off not given, nearly all actives have IC50 up to about 0.91 µM); settings: recombinant PfCDPK4, Kinase-Glo ATP depletion luminescence
Calcium-dependent protein kinase 4 (Plasmodium falciparum (isolate 3D7)), sequence (Q8IBS5 whole entry, looked up): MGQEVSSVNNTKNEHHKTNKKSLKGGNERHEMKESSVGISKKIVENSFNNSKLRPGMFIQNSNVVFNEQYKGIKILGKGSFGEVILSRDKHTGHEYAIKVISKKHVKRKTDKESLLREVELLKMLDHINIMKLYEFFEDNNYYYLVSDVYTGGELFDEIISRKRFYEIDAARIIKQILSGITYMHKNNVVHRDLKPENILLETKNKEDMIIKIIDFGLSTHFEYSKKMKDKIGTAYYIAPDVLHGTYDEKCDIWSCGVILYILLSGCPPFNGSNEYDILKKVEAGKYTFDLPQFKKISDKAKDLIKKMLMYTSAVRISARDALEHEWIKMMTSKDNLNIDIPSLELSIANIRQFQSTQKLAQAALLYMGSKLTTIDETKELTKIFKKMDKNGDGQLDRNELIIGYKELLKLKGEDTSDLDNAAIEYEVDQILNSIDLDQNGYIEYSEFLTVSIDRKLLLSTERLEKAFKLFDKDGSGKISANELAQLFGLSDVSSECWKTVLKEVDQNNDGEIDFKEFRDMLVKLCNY

Structure (SMILES)	growth inhibition [1]	inhibition [2]	inhibition [3] [%]	growth inhibition [4]	outcome [5]	outcome [6]	outcome [7]	outcome [8]
O=C(Nc1n[nH]c2nc(-c3ccco3)c(Br)cc12)c1ccc(CN2CCCC2)cc1	53% (active)	1%	2	101% (active)	inactive	inactive	inactive	inactive
COC(=O)c1cccc(NC(=O)NC2CCN(c3ccnc(NCc4ccc(F)cc4)n3)CC2)c1	39%	29%	5	93% (active)	inactive	inactive	inactive	inactive
COc1cc(OC)cc(C(=O)N2CCOC(CCN3CCC(c4ccccc4)CC3)(c3ccc(Cl)c(Cl)c3)C2)c1 (stereo not given)	61% (active)	13%	1	85% (active)	inactive	inactive	inactive	inactive
Cc1cc(N2CCCC2)nc(Nc2ccc(NC(=O)c3ccccc3C)cc2)n1	40%	22%	2	100% (active)	inactive	inactive	inactive	inactive
Cc1cccc2[nH]c(-c3ccc(-c4cccc(NC(=O)c5ccncc5)c4)cc3)nc12	8%	46%	-7	98% (active)	inactive	inactive	inactive	inactive
Oc1ccc(CCNc2nc(NCc3ccccc3-c3ccc(C(F)(F)F)cc3)nc(NC3CCNCC3)n2)cc1	2%	12%	4	97% (active)	inactive	inactive	inactive	inactive
COc1cccc(-c2ccc(C(=O)NC3CCN(Cc4ccc(C(C)(C)C)cc4)CC3)s2)c1	23%	43%	-2	85% (active)	inactive	inactive	inactive	inactive
O=C(NCCCCN1CC=C(c2ccc3c(c2OCc2ccccc2)CCCC3)CC1)c1ccc(-c2ccc(C(F)(F)F)cc2)cc1	82% (active)	19%	-5	97% (active)	inactive	inactive	inactive	inactive
N#Cc1cccc(Nc2ncc3c(-c4cccc(NC(=O)Cc5cccc(Cl)c5)c4)c[nH]c3n2)c1	95% (active)	-1%	-2	101% (active)	inactive	inactive	inactive	inactive
Cc1ccc2nc(/N=C(\N)NC(=O)NC3CCCCC3)nc(C)c2c1	94% (active)	8%	0	99% (active)	inactive	inactive	inactive	inactive
CCC[C@@H]([C@@H](CC1CCC(C)CC1)C(=O)N[C@@H](CCCCNC(=O)c1ccccn1)C(=O)Nc1nccs1)N(O)C=O (stereo not given in full)	79% (active)	25%	-1	101% (active)	inactive	inactive	inactive	inactive
COCCNCc1ccc(-c2ccc3c(Nc4ccc(F)cc4Cl)ccnc3c2)o1	100% (active)	22%	2	100% (active)	inactive	inactive	inactive	inactive
COc1cc(OC)cc(-c2nnc(Sc3ccc(C#N)c([N+](=O)[O-])c3)n2C)c1	77% (active)	1%	3	95% (active)	inactive	inactive	inactive	inactive
Cc1[nH]n(-c2cccc(C(F)(F)F)c2)c(=O)c1-c1ccc(Cl)cc1	25%	7%	-4	98% (active)	inactive	inactive	inactive	inactive
Cc1ccc(CN2CCN(Cc3cccc(NC(=O)c4ccc5ccccc5c4)c3)CC2)cc1C	23%	62% (active)	-4	89% (active)	inactive	inactive	inactive	inactive
O=C(Nc1ccc(Br)cc1)Nc1ccc(Cn2ncc(N3CCCNCC3)c(Cl)c2=O)cc1	15%	-7%	-1	87% (active)	inactive	inactive	inactive	inactive
O=C(CCn1cncn1)N1CCCC(c2[nH]c3ccccc3c2-c2ccncc2)C1 (stereo not given)	79% (active)	1%	-1	97% (active)	inactive	inactive	inactive	inactive
COc1ccc(Nc2nc(NN=Cc3ccc(-c4ccc([N+](=O)[O-])cc4)o3)nc(Nc3ccccc3)n2)cc1	17%	-8%	5	100% (active)	inactive	inactive	inactive	inactive
Oc1ccc(CCNCCCCCCNCCCc2ccc(Cl)cc2)cc1O	3%	13%	-2	87% (active)	inactive	inactive	inactive	inactive
Cc1cc(N)cc2[nH]c(-c3ccc(N)cc3)nc12	75% (active)	-7%	-11	96% (active)	inactive	inactive	inactive	inactive
